Assay results as given in the supplement of paper PMC6555819.

Test system: PXR homodimer (NR concentration 270 nM)
Assay: PBM binding z-score (relative to random genomic background probes); higher = stronger binding; sequences stand for … in GC…GCGATTGACAGCGTAGAATGAAGG
Procedure, shortened: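 For binding z-scores, the reference was random background probes on custom Agilent 4×180K protein-binding microarrays. These arrays were incubated 1 h with ligand-free nuclear receptor dimers in PBS pH 7.4, 2% milk, 0.02% Triton X-100, 1 mM DTT, 0.2 mg/mL BSA and 0.4 mg/ml salmon testes DNA. Fluorescence was scanned after antibody detection of each partner (one per run) and regression-normalized.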

Row | Sequence | PBM binding z-score
1 | CGTCCAAGGTTAGAGAGGTCAGTGAATGCCGAGT | 7.59
2 | TCTAGCTGGCCAGAGGGTCACTCAAGAGGTACGG | -0.401
3 | TCTATTAGTTGAGTAGGGCAACCGAAACAGCGGA | -0.0884
4 | GGAACGAGGGCAAAGTTGAGAGCATCTGTCGACG | -0.0151
5 | CCTATGAGTTGACCATAAGGGCAACCGAAGCTCG | 0.421
6 | CAAACTAGGTCACGAAAGGTCAAAGTAGAATGAC | 2.94
7 | GCTAGCAGGACATTTGGGTCACTCAATGACGGGC | 0.862
8 | GCGACTGGGGCAAAGCAGGTTACCAAAAGGTTGG | -0.452
9 | CCTAGTTCGTCAGGAGGTCACACACCGGATATGA | 2.66
10 | GCTGCTAGGTCAATTGATGGTCAGCTAAAGCTCG | -0.942
11 | TCTTGTACATCAAAGGTTAAGAAAGCCGAAGCCT | 0.178
12 | ACTAGTTGGTCAGCTGACGTCACACACAATTCGG | -0.648
13 | ATATGTAGGTTATCGGGTCGTTCAGTTTGCGCAT | 2.09
14 | TCTTGTAGATCCATAGAGGTTAAGAAAGTGCGCT | 0.0814
15 | TCTGCTAGGTCACCGATGGTCAGCTAATCTGCTA | -1.04
16 | AGTCAAAGTTCAGGACGAGCTAACGTAAAGCACG | 0.743
17 | ACTATGAGTTGACTTAGGGCAACCGATACGACGC | 0.888
18 | CCTACTGGGCCAAAAAGGTCATTGACGCCGATAA | 2.1
19 | GCGACTGGGGCACCAGCAGGTTACCATAACTTAA | -0.64
20 | TGTCAAAGTTCAAGGGTAACGTAAGTATCCACAC | 2.3
21 | CCTACTGGGTCAAAAAGGTCATTGATGCCGATAA | 9.56
22 | TTACCAGGGTGAGCTGAGGTCGTTGATCCAACTC | 0.925
